Measurements reported in the antibiotic and cytotoxicity screens of Wong et al. (2023).
Among all 39,000 compounds or so, about 1,500 (3.8%) were called active. Shown is part of a subset that was picked to be rich in actives.

tested on: HSkMC (human skeletal muscle cells); experiment: cytotoxicity call (relative viability < 0.9); conditions: 10 µM

| SMILES | cytotoxicity call |
| --- | --- |
| Cc1ccc(S(=O)(=O)Nc2ccc3c(c2)CC(=O)N([C@H](C)CO)C[C@H](C)[C@H](CN(C)CC2CC2)O3)cc1 | inactive |
| c1ccc(CCNc2ccnc3cc4ccccc4cc23)cc1 | active |
| C[C@@H]1CN([C@H](C)CO)C(=O)Cc2cc(NS(=O)(=O)c3cn(C)cn3)ccc2O[C@@H]1CN(C)Cc1ccc(C(=O)O)cc1 | inactive |
| COc1ccc(S(=O)(=O)N(C)C[C@H]2Oc3ccc(NS(=O)(=O)c4ccc(C)cc4)cc3C(=O)N([C@H](C)CO)C[C@@H]2C)cc1 | inactive |
| C[C@H](CO)N1C[C@H](C)[C@H](CN(C)S(=O)(=O)c2cccs2)Oc2ccc(NS(=O)(=O)c3cccs3)cc2C1=O | inactive |
| Cc1ccc(C(=O)Nc2cccc(C(F)(F)F)c2)cc1Nc1nc(-c2cccnc2)nc2c1cnn2C | inactive |
| C[C@@H]1CCCCO[C@@H](CN(C)C(=O)Nc2ccc(C(F)(F)F)cc2)[C@@H](C)CN([C@H](C)CO)C(=O)c2cc(NC(=O)Cc3ccccc3)ccc2O1 | inactive |
| C[C@H](CO)N1C[C@H](C)[C@H](CN(C)S(=O)(=O)c2cccs2)Oc2c(NC(=O)Nc3cccc4ccccc34)cccc2C1=O | inactive |
| C[C@H]1CN([C@@H](C)CO)C(=O)c2cc(NC(=O)Cc3cn(C)c4ccccc34)ccc2O[C@@H]1CN(C)Cc1ccc(Cl)c(Cl)c1 | active |
| C[C@H]1CN([C@@H](C)CO)C(=O)Cc2cc(NS(=O)(=O)c3cccs3)ccc2O[C@H]1CN(C)S(=O)(=O)c1cccs1 | inactive |
| O=C(C[C@@H]1C[C@H]2c3cc(NC(=O)NC4CCCC4)ccc3O[C@H]2[C@H](CO)O1)NCc1ccc(-c2ccccc2)cc1 | active |
| COCC#Cc1ccc2c(c1)O[C@H](CN(C)S(=O)(=O)c1cccc(F)c1)[C@@H](C)CN([C@@H](C)CO)S2(=O)=O | inactive |
| C[C@H](CO)N1C[C@H](C)[C@@H](CN(C)Cc2ccc(C(F)(F)F)cc2)Oc2ccc(NC(=O)Nc3ccc(C(F)(F)F)cc3)cc2C1=O | inactive |
| C[C@@H]1CN([C@@H](C)CO)C(=O)c2cc(NC(=O)Nc3ccc4c(c3)OCO4)ccc2O[C@H]1CN(C)Cc1ccc(C(F)(F)F)cc1 | active |
| CC(C)Cn1c(=O)n(C)c(=O)c2[nH]cnc21 | inactive |
| C[C@@H]1CN([C@H](C)CO)C(=O)c2cccc(NC(=O)CCCCCC(=O)Nc3ccccc3N)c2O[C@H]1CN(C)Cc1ccccc1 | inactive |
| C[C@H](CO)N1C[C@H](C)[C@H](CN(C)C(=O)Nc2ccc(F)cc2)OCCCC[C@H](C)Oc2ccc(NC(=O)Nc3ccc(F)cc3)cc2C1=O | inactive |
| C[C@H](CO)N1C[C@H](C)[C@@H](CN(C)S(=O)(=O)c2ccc(Cl)cc2)Oc2ccc(N(C)C)cc2C1=O | inactive |
| C[C@@H]1CCCCO[C@@H](CN(C)S(=O)(=O)c2cccs2)[C@H](C)CN([C@@H](C)CO)C(=O)c2cc(NC(=O)Nc3cccc4ccccc34)ccc2O1 | inactive |
| COc1cc(O)cc(OC)c1O[C@@H]1O[C@H](CO)[C@@H](O)[C@H](O)[C@H]1O | inactive |
| C[C@@H]1CN([C@H](C)CO)C(=O)Cc2cc(NS(=O)(=O)c3cccs3)ccc2O[C@@H]1CN(C)Cc1ccc(Cl)c(Cl)c1 | active |

| SMILES | cytotoxicity call |
| --- | --- |
| O=C1O[C@H](c2ccccc2)[C@H](c2ccccc2)N2[C@H]1[C@@H](C(=O)NC[C@@H](O)c1ccccc1)[C@]1(C(=O)Nc3ccc(C#CC4=CCCCC4)cc31)[C@H]2c1ccccc1OCCO | active |
| Clc1ccc(COC(Cn2ccnc2)c2ccc(Cl)cc2Cl)cc1.O=[N+]([O-])O (stereo not drawn) | inactive |
| C[C@@H]1CN([C@@H](C)CO)C(=O)Cc2cc(NS(=O)(=O)c3ccc(Cl)cc3)ccc2O[C@H]1CN(C)Cc1ccc(Oc2ccccc2)cc1 | active |
| COc1ccc(NC(=O)Nc2ccc3c(c2)CC(=O)N([C@@H](C)CO)C[C@H](C)[C@H](CN(C)Cc2ccc(Cl)c(Cl)c2)O3)cc1 | active |
| C[C@H](CO)N1C[C@H](C)[C@H](CN(C)CC2CC2)OCCCC[C@H](C)Oc2ccc(NC(=O)Nc3ccccc3)cc2C1=O | inactive |
| C[C@@H]1CCCCO[C@H](CN(C)C(=O)Nc2ccc3c(c2)OCO3)[C@H](C)CN([C@H](C)CO)C(=O)c2cc(NS(=O)(=O)c3cccs3)ccc2O1 | inactive |
| C[C@H]1CN([C@@H](C)CO)C(=O)Cc2cc(NC(=O)Nc3cccc(C(F)(F)F)c3)ccc2O[C@H]1CN(C)S(=O)(=O)c1ccc(Cl)cc1 | active |
| Cc1ccc(S(=O)(=O)Nc2ccc3c(c2)C(=O)N([C@@H](C)CO)C[C@@H](C)[C@H](CN(C)Cc2ccccc2)OCCCC[C@@H](C)O3)cc1 | inactive |
| CCCCCCO[C@@H](C)c1cccc(-c2csc(NC(=O)c3cc(Cl)c(/C=C(\C)C(=O)O)c(Cl)c3)n2)c1OC | active |
| COc1ccc(S(=O)(=O)Nc2ccc3c(c2)C(=O)N([C@H](C)CO)C[C@@H](C)[C@H](CN(C)Cc2ccc(-c4ccccc4)cc2)O3)cc1 | inactive |
| C[C@@H]1CN([C@@H](C)CO)C(=O)c2cc(C#Cc3ccccc3F)cnc2O[C@H]1CN(C)C(=O)c1ccc2c(c1)OCO2 | inactive |
| C[C@H]1CN([C@@H](C)CO)S(=O)(=O)c2ccc(-c3ccncc3)cc2O[C@@H]1CN(C)C(=O)c1cccc(F)c1 | inactive |
| C[C@H]1CCCCO[C@H](CN(C)Cc2ccncc2)[C@@H](C)CN([C@@H](C)CO)C(=O)c2cc(NC(=O)CCC(F)(F)F)ccc2O1 | inactive |
| C[C@@H]1CN([C@@H](C)CO)C(=O)Cc2cc(NC(=O)CCCCCC(=O)Nc3ccccc3N)ccc2O[C@@H]1CN(C)CC1CCCCC1 | inactive |
| CC(C)NC(=O)Nc1ccc2c(c1)C(=O)N([C@H](C)CO)C[C@H](C)[C@@H](CN(C)S(C)(=O)=O)OCCCC[C@@H](C)O2 | inactive |
| Cc1ccc(S(=O)(=O)Nc2ccc3c(c2)CC(=O)N([C@H](C)CO)C[C@H](C)[C@@H](CN(C)Cc2ccc(-c4ccccc4)cc2)O3)cc1 | inactive |
| CC(=O)N1CCc2nc(C(N)=O)sc2CC1 | inactive |
| CC(C)NC(=O)Nc1ccc2c(c1)C(=O)N(C)[C@H]1CC[C@@H](CC(=O)NCc3ccc(F)cc3)O[C@@H]1CO2 | inactive |
| C[C@@H]1CCCCO[C@@H](CN(C)Cc2ccc(C(F)(F)F)cc2)[C@H](C)CN([C@H](C)CO)C(=O)c2cc(NC(=O)c3ccccc3)ccc2O1 | inactive |
| O=C(C[C@H]1C[C@H]2c3cc(NC(=O)NC4CCCC4)ccc3O[C@H]2[C@H](CO)O1)NCCN1CCCCC1 | inactive |
| Cc1ccc(S[C@]2(C(=O)NCc3ccccc3)CC(=O)N(Cc3cc(C(F)(F)F)cc(C(F)(F)F)c3)[C@@H]2c2ccc(CO)cc2)cc1 | inactive |

| SMILES | cytotoxicity call |
| --- | --- |
| C[C@@H]1CN([C@H](C)CO)C(=O)Cc2cc(NC(=O)c3ccncc3)ccc2O[C@H]1CN(C)Cc1ccc2c(c1)OCO2 | inactive |
| CC12CCC3c4ccc(O)cc4CCC3C1CCC2OC(=O)CCC1CCCC1 (stereo not drawn) | active |
| C[C@H]1CN([C@@H](C)CO)C(=O)c2ccccc2-c2ccccc2CO[C@@H]1CN(C)Cc1cccc(C(F)(F)F)c1 | inactive |
| COc1ccccc1CN(C)C[C@@H]1OCc2ccccc2-c2c(n(C)c3ccccc23)C(=O)N([C@@H](C)CO)C[C@H]1C | inactive |
| C[C@@H]1CCCCO[C@H](CN(C)C(=O)Nc2cccc3ccccc23)[C@@H](C)CN([C@H](C)CO)C(=O)c2cc(NC(=O)CCC(F)(F)F)ccc2O1 | inactive |
| CC(C)Oc1cccc(CC(=O)N2CCC[C@](CC[N+]34CCC(c5ccccc5)(CC3)CC4)(c3ccc(Cl)c(Cl)c3)C2)c1 | inactive |
| O=C(C[C@H]1CC[C@H]2[C@@H](COC[C@@H](O)CN2Cc2ccccc2F)O1)N[C@@H]1CCN(Cc2ccccc2)C1 | inactive |
| C[C@@H]1CN([C@H](C)CO)S(=O)(=O)c2ccc(C#Cc3ccccn3)cc2O[C@H]1CN(C)Cc1ccccc1 | inactive |
| C[C@@H]1CN([C@@H](C)CO)C(=O)c2cccc(NC(=O)c3cnccn3)c2O[C@@H]1CN(C)CC1CCCCC1 | inactive |
| C[C@@H]1CCCCO[C@@H](CN(C)Cc2ccc(Cl)c(Cl)c2)[C@H](C)CN([C@H](C)CO)C(=O)c2cc(NC(=O)Cc3ccccc3)ccc2O1 | active |
| COCCCNC(=O)[C@@]1(Sc2ccc(C)cc2)CC(=O)N(Cc2ccccc2Cl)[C@@H]1c1ccc(CO)cc1 | inactive |
| C[C@@H](NC(=O)C[C@H]1CC[C@@H](NC(=O)CN2CCOCC2)[C@H](CO)O1)c1ccccc1 | inactive |
| Cc1noc(C)c1S(=O)(=O)Nc1ccc2c(c1)C(=O)N([C@H](C)CO)C[C@@H](C)[C@H](CN(C)S(=O)(=O)c1cccs1)O2 | inactive |
| CCN1C(=O)[C@H]2[C@@H](O)CS[C@H]2C1=O | inactive |
| COc1cc2nc(N3CCCN(Cc4ccccc4)CC3)nc(Nc3ccc(F)c(Cl)c3)c2cc1OC | active |
| C[C@@H]1CCCCO[C@H](CN(C)S(=O)(=O)c2cn(C)cn2)[C@@H](C)CN([C@@H](C)CO)C(=O)c2cc(NC(=O)Nc3cccc4ccccc34)ccc2O1 | inactive |
| O=C1O[C@@H](c2ccccc2)[C@@H](c2ccccc2)N2[C@@H](c3ccc(O)cc3)[C@]3(C(=O)Nc4ccccc43)[C@@H](C(=O)N3CCCCCCC3)[C@H]12 | inactive |
| C[C@@H]1CCCCO[C@H](CN(C)Cc2ccc(Cl)c(Cl)c2)[C@@H](C)CN([C@H](C)CO)C(=O)c2cc(NS(=O)(=O)c3ccccc3)ccc2O1 | inactive |
| C[C@@H]1CN([C@H](C)CO)C(=O)c2cccc(NC(=O)Nc3ccc(C(F)(F)F)cc3)c2O[C@@H]1CN(C)S(=O)(=O)c1ccc(Cl)cc1 | inactive |
| C[C@H]1Cc2c(N)nn(C)c2NC1=O | inactive |
| C[C@H]1CN([C@@H](C)CO)C(=O)c2cccc(NC(=O)Nc3ccc(C(F)(F)F)cc3)c2O[C@@H]1CN(C)C(=O)Nc1ccc(C(F)(F)F)cc1 | active |
